Screen size: about 5,500 compounds; about 2,000 (36%) were called active. Not shown: some 18% with an inconclusive outcome. The list shows a part of the results. Values without a mark were called inactive. Rule as the data show it: active = normalized growth mostly below about 0.91 (no sharp cut-off); inconclusive = no clear call, values can overlap the other calls; inactive = mostly above about 0.92.
Test: chemical genetic growth profiling, strain panel (AID 1159580);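 also: tested at 20 µM; growth read once vehicle control cultures reached saturation at 30 °C; 1 = growth at the plate median or of vehicle wells; lower values mean less growth of the strain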
Conditions: growth OD

Compound: CC1=CC(=O)c2ccccc2C1=O
- normalized growth (S. cerevisiae deletion strains, locus YJR075W, strain HOC1, hits give low values): 0.0628 (active)
- normalized growth (S. cerevisiae deletion strains, locus YKL009W, strain mrt4, hits give low values): 0.0847 (active)
- normalized growth (S. cerevisiae deletion strains, locus YKL068W, hits give low values): 1.01
- normalized growth (S. cerevisiae deletion strains, locus YKL085W, strain MDH1 (second series), hits give low values): 0.494 (active)
- normalized growth (S. cerevisiae deletion strains, locus YKL085W, strain MDH1, hits give low values): 0.494 (active)
- normalized growth (S. cerevisiae deletion strains, locus YKL160W, strain elf1, hits give low values): 0.822 (active)
- normalized growth (S. cerevisiae deletion strains, locus YKL190W, strain CNB1, hits give low values): 0.0475 (active)
- normalized growth (S. cerevisiae deletion strains, locus YKR001C, strain vps1, hits give low values): 0.0601 (active)
- normalized growth (S. cerevisiae deletion strains, locus YKR026C, strain gcn3, hits give low values): 1.03
- normalized growth (S. cerevisiae deletion strains, locus YKR091W, strain srl3, hits give low values): 1.03
- normalized growth (S. cerevisiae deletion strains, locus YLL001W, strain dnm1, hits give low values): 0.93
- normalized growth (S. cerevisiae deletion strains, locus YLL026W, hits give low values): 0.997
- normalized growth (S. cerevisiae deletion strains, locus YLL041C, strain sdh2, hits give low values): 1.04
- normalized growth (S. cerevisiae deletion strains, locus YLR027C, strain aat2, hits give low values): 0.862 (active)
- normalized growth (S. cerevisiae deletion strains, locus YLR039C, strain RIC1, hits give low values): 0.0839 (active)
- normalized growth (S. cerevisiae deletion strains, locus YLR058C, strain SHM2, hits give low values): 0.0596 (active)
- normalized growth (S. cerevisiae deletion strains, locus YLR102C, strain apc9, hits give low values): 0.0585 (active)
- normalized growth (S. cerevisiae deletion strains, locus YLR113W, strain HOG1, hits give low values): 0.294 (active)
- normalized growth (S. cerevisiae deletion strains, locus YLR221C, strain rsa3, hits give low values): 0.819 (active)
- normalized growth (S. cerevisiae deletion strains, locus YLR258W, strain gsy2, hits give low values): 0.933
- normalized growth (S. cerevisiae deletion strains, locus YLR262C, strain YPT6 (second series), hits give low values): 0.916
- normalized growth (S. cerevisiae deletion strains, locus YLR262C, strain YPT6, hits give low values): 0.155 (active)
- normalized growth (S. cerevisiae deletion strains, locus YLR268W, strain sec22, hits give low values): 0.0659 (active)
- normalized growth (S. cerevisiae deletion strains, locus YLR320W, strain mms22, hits give low values): 0.881
- normalized growth (S. cerevisiae deletion strains, locus YLR330W, strain CHS5, hits give low values): 0.0494 (active)
- normalized growth (S. cerevisiae deletion strains, locus YLR342W, strain FKS1 (second series), hits give low values): 0.0779 (active)
- normalized growth (S. cerevisiae deletion strains, locus YLR342W, strain FKS1, hits give low values): 1.01
- normalized growth (S. cerevisiae deletion strains, locus YLR357W, strain rsc2, hits give low values): 1.04
- normalized growth (S. cerevisiae deletion strains, locus YLR370C, strain arc18, hits give low values): 0.958
- normalized growth (S. cerevisiae deletion strains, locus YLR371W, strain rom2, hits give low values): 0.0598 (active)
- normalized growth (S. cerevisiae deletion strains, locus YLR384C, strain iki3, hits give low values): 1.04
- normalized growth (S. cerevisiae deletion strains, locus YLR418C, strain cdc73, hits give low values): 0.0923 (active)
- normalized growth (S. cerevisiae deletion strains, locus YML016C, strain PPZ1, hits give low values): 0.0501 (active)
- normalized growth (S. cerevisiae deletion strains, locus YML032C, strain rad52, hits give low values): 0.112 (active)
- normalized growth (S. cerevisiae deletion strains, locus YML120C, strain ndi1, hits give low values): 0.968
- normalized growth (S. cerevisiae deletion strains, locus YML124C, strain tub3, hits give low values): 0.0587 (active)
- normalized growth (S. cerevisiae deletion strains, locus YMR058W, strain fet3, hits give low values): 0.832 (active)
- normalized growth (S. cerevisiae deletion strains, locus YMR078C, strain ctf18, hits give low values): 0.0795 (active)
- normalized growth (S. cerevisiae deletion strains, locus YMR125W, strain sto1, hits give low values): 1.04
- normalized growth (S. cerevisiae deletion strains, locus YMR129W, hits give low values): 1.01
- normalized growth (S. cerevisiae deletion strains, locus YMR205C, strain PFK2, hits give low values): 0.799 (active)
- normalized growth (S. cerevisiae deletion strains, locus YMR223W, strain ubp8, hits give low values): 0.0622 (active)
- normalized growth (S. cerevisiae deletion strains, locus YMR231W, strain pep5, hits give low values): 1.02
- normalized growth (S. cerevisiae deletion strains, locus YMR263W, strain SAP30, hits give low values): 0.0592 (active)
- normalized growth (S. cerevisiae deletion strains, locus YMR307W, strain GAS1, hits give low values): 0.118 (active)
- normalized growth (S. cerevisiae deletion strains, locus YNL067W, strain RPL9B, hits give low values): 0.0512 (active)
- normalized growth (S. cerevisiae deletion strains, locus YNL071W, strain lat1, hits give low values): 0.543 (active)
- normalized growth (S. cerevisiae deletion strains, locus YNL128W, strain TEP1, hits give low values): 0.0609 (active)
- normalized growth (S. cerevisiae deletion strains, locus YNL153C, strain GIM3, hits give low values): 0.0481 (active)
- normalized growth (S. cerevisiae deletion strains, locus YNL183C, strain NPR1, hits give low values): 0.393 (active)
- normalized growth (S. cerevisiae deletion strains, locus YNL209W, strain ssb2, hits give low values): 0.983
- normalized growth (S. cerevisiae deletion strains, locus YNL233W, strain BNI4, hits give low values): 0.0537 (active)
- normalized growth (S. cerevisiae deletion strains, locus YNL248C, strain rpa49, hits give low values): 0.883 (active)
- normalized growth (S. cerevisiae deletion strains, locus YNL250W, strain rad50, hits give low values): 0.513 (active)
- normalized growth (S. cerevisiae deletion strains, locus YNL271C, strain bni1, hits give low values): 0.705 (active)
- normalized growth (S. cerevisiae deletion strains, locus YNL298W, strain CLA4, hits give low values): 0.363 (active)
- normalized growth (S. cerevisiae deletion strains, locus YNL307C, strain MCK1, hits give low values): 0.0683 (active)
- normalized growth (S. cerevisiae deletion strains, locus YNL322C, strain KRE1 (second series), hits give low values): 0.999
- normalized growth (S. cerevisiae deletion strains, locus YNL322C, strain KRE1, hits give low values): 0.047 (active)
- normalized growth (S. cerevisiae deletion strains, locus YNR049C, strain mso1, hits give low values): 1.02
- normalized growth (S. cerevisiae deletion strains, locus YNR052C, strain pop2, hits give low values): 0.12 (active)
- normalized growth (S. cerevisiae deletion strains, locus YOL006C, strain TOP1, hits give low values): 0.0979 (active)
- normalized growth (S. cerevisiae deletion strains, locus YOL147C, strain pex11, hits give low values): 0.0692 (active)
- normalized growth (S. cerevisiae deletion strains, locus YOR001W, strain rrp6, hits give low values): 0.923
- normalized growth (S. cerevisiae deletion strains, locus YOR061W, strain CKA2, hits give low values): 0.05 (active)
- normalized growth (S. cerevisiae deletion strains, locus YOR069W, strain VPS5, hits give low values): 0.0532 (active)
- normalized growth (S. cerevisiae deletion strains, locus YOR070C, strain gyp1, hits give low values): 0.959
- normalized growth (S. cerevisiae deletion strains, locus YOR080W, strain dia2, hits give low values): 1.03
- normalized growth (S. cerevisiae deletion strains, locus YOR083W, strain WHI5, hits give low values): 0.882 (active)
- normalized growth (S. cerevisiae deletion strains, locus YOR106W, strain vam3, hits give low values): 0.818 (active)
- normalized growth (S. cerevisiae deletion strains, locus YOR136W, strain idh2, hits give low values): 0.0688 (active)
- normalized growth (S. cerevisiae deletion strains, locus YOR144C, strain elg1, hits give low values): 0.063 (active)
- normalized growth (S. cerevisiae deletion strains, locus YOR184W, strain ser1, hits give low values): 0.0695 (active)
- normalized growth (S. cerevisiae deletion strains, locus YOR231W, strain MKK1, hits give low values): 0.277 (active)
- normalized growth (S. cerevisiae deletion strains, locus YOR265W, strain rbl2, hits give low values): 0.983
- normalized growth (S. cerevisiae deletion strains, locus YOR270C, strain vph1, hits give low values): 0.776 (active)
- normalized growth (S. cerevisiae deletion strains, locus YOR290C, strain snf2, hits give low values): 1.02
- normalized growth (S. cerevisiae deletion strains, locus YOR316C, strain cot1, hits give low values): 0.0564 (active)
- normalized growth (S. cerevisiae deletion strains, locus YPL051W, strain arl3, hits give low values): 0.892 (active)
- normalized growth (S. cerevisiae deletion strains, locus YPL055C, strain LGE1, hits give low values): 0.0708 (active)
- normalized growth (S. cerevisiae deletion strains, locus YPL078C, strain atp4, hits give low values): 0.941
- normalized growth (S. cerevisiae deletion strains, locus YPL106C, strain sse1, hits give low values): 0.904
- normalized growth (S. cerevisiae deletion strains, locus YPL240C, strain hsp82, hits give low values): 1
- normalized growth (S. cerevisiae deletion strains, locus YPL241C, strain CIN2, hits give low values): 0.0549 (active)
- normalized growth (S. cerevisiae deletion strains, locus YPL256C, strain CLN2, hits give low values): 0.356 (active)
- normalized growth (S. cerevisiae deletion strains, locus YPR119W, strain clb2, hits give low values): 0.063 (active)
- normalized growth (S. cerevisiae deletion strains, locus YPR141C, strain kar3, hits give low values): 0.859 (active)
- normalized growth (S. cerevisiae deletion strains, locus YPR163C, strain tif3, hits give low values): 0.0724 (active)
- normalized growth (S. cerevisiae deletion strains, locus YPR167C, strain met16, hits give low values): 0.0586 (active)
- normalized growth (S. cerevisiae deletion strains, strain wtn01, hits give low values): 0.0598 (active)
- normalized growth (S. cerevisiae strains, strain wild type, hits give low values): 0.0461 (active)

Reference: PubChem BioAssay AID1159580 (chemical genetic matrix, 2015)
